These results are taken from article PMC4552634, “A New Set of Chemical Starting Points with Plasmodium falciparum Transmission-Blocking Potential for Antimalarial Drug Discovery” (PLoS ONE, 2015).

Screen size: about 13,000 compounds; about 3,200 (25%) showed an effect of 50% or more. Some of the results follow.

For this test, the system named is P. falciparum stage V gametocytes. Further details: BacTiter-Glo ATP luminescence viability of purified stage V gametocytes in 384-well plates, per cent inhibition versus DMSO. The following applies: 48 h, 5 µM; inhibitor.
For `O=C(/C=C/c1ccc(Cl)c(Cl)c1)NCCCCCN1CCCN(C(=O)Nc2ccc(Br)cc2)CC1` [TCMDC-135761], the “% Inhibition” value was -59.24%.

Take `CN1CCC(C(=O)N(Cc2ccc(-c3ccc(CNCCc4ccc(S(C)(=O)=O)cc4)cn3)cc2)C2CCN(Cc3ccccc3)CC2)CC1` [TCMDC-141506]: the “% Inhibition” value is listed as 104.7%.

`COc1ccc2nccc([C@@H](O)CN3CCC(NCc4nc5ccc(F)cc5[nH]4)CC3)c2c1` [TCMDC-140651]: the “% Inhibition” value is on record as -60.2%.

On to `Cc1noc(C)c1-c1cccc(CNCc2ccc(-c3cccc(-c4nc5cccc(C)c5[nH]4)c3)cc2)c1.O=C(O)C(F)(F)F` [TCMDC-133052], for which the “% Inhibition” value is -22.75%.

As for `CC(C)N1CCC(N(Cc2ccc(-c3ccc(C(F)(F)F)cc3)cc2)C(=O)Cn2c(SCc3cccc(F)c3F)cc(=O)c3ccccc32)CC1` [TCMDC-141157], the “% Inhibition” value is reported as 117.9%.

For `c1ccc(Oc2cccc(Nc3ccnc4ccccc34)c2)cc1` [TCMDC-137251], the “% Inhibition” value is 14.27%.

As for `Cc1ccc(CN2CCN(Cc3cccc(NC(=O)c4cccs4)c3)CC2)cc1C` [TCMDC-141888], the “% Inhibition” value stood at 86.1%.

Turning to `Cc1cccc2nc(-c3cccc(-c4ccc(CNCc5cnn(-c6ccccc6)n5)cc4)c3)[nH]c12.O=C(O)C(F)(F)F` [TCMDC-132965], the “% Inhibition” value came to -15.5%.

With `O=C(O)c1ccc(NC(=O)C2CC(=O)N(Cc3ccc(Cl)cc3)C(=Nc3ccc(Cl)cc3)S2)cc1` (stereo not drawn) [TCMDC-124036], the “% Inhibition” value is -57.25%.

As for `Cc1cccc2[nH]c(-c3cccc(-c4ccc(NC(=O)Nc5ccsc5)cc4)c3)nc12` [TCMDC-133211], the “% Inhibition” value was found to be 22.09%.

Take `O=C(NCCCCCN1CCC(c2c[nH]c3ccccc23)CC1)Nc1ccc(Br)cc1` [TCMDC-139115]: the “% Inhibition” value is on record as -28.65%.

In the case of `CCOC(=O)CCCCCNC[C@H](O)c1ccccc1` [TCMDC-131776], the “% Inhibition” value is -2.137%.

As for `COc1c(C2CCN(CCCCNC(=O)c3oc(-c4ccc(Cl)cc4)cc3CO)CC2)ccc2c1CCCC2` [TCMDC-134829], the “% Inhibition” value is recorded as -10.73%.

Regarding `COc1ccc2c(c1)Nc1ccc(Cl)cc1C2N` (stereo not drawn) [TCMDC-141985], the “% Inhibition” value is on record as 106.2%.

For the compound `Cc1nnc2c(NC(=O)NC3CCCC3)cc3cc(-c4ccc(CN(C)C)cc4)ccc3n12` [TCMDC-136487], the “% Inhibition” value amounted to 88.82%.

In the case of `CCCOc1ccc(-c2nonc2NC(=O)c2cccc(OC)c2)cc1OCCC` [TCMDC-124765], the “% Inhibition” value is 56.26%.

Consider `O=C(CN1CCN(C(=O)c2ccco2)CC1)Nc1ccccc1Br` [TCMDC-124849], for which the “% Inhibition” value was determined as 32.72%.

Regarding `COc1ccc(-c2cccc(NC(=O)c3ccc(Cl)cc3)c2)cc1CN1CCC(O)CC1` [TCMDC-132606], the “% Inhibition” value was found to be -74.32%.

Turning to `COc1cc2ncnc(Nc3ccc4nc(Cc5ccccc5)[nH]c4c3)c2cc1OC` [TCMDC-137180], the “% Inhibition” value is given as -12.69%.

In the case of `Cc1cccc2[nH]c(-c3cccc(-c4cccc(CN5CCN(c6ccncc6)CC5)c4)c3)nc12` [TCMDC-132910], the “% Inhibition” value was found to be 41.94%.

Consider `O=C(Nc1ccc2c(c1)CCC2)c1nc(N2CCN(c3ccncc3)CC2)ccc1Cl` [TCMDC-135105], for which the “% Inhibition” value is reported as 30.18%.

In the case of `CN1CC=C(c2c[nH]c3ccc(Sc4ccccc4)cc23)CC1` [TCMDC-138969], the “% Inhibition” value is reported as 5.413%.

With `CC(C)(C)c1ccc(NC(=O)c2ccc(CN3CCCN(Cc4cccc(F)c4)CC3)cc2)cc1` [TCMDC-136431], the “% Inhibition” value was determined as -15.47%.

For `Cc1noc(C)c1-c1cccc(CNCc2cccc(-c3cccc(-c4nc5ccccc5[nH]4)c3)c2)c1.O=C(O)C(F)(F)F` [TCMDC-133065], the “% Inhibition” value is on record as 2.097%.

On to `Fc1cccc(Nc2nc(NCc3ccc4ccsc4c3)nc(Nc3cccc(F)c3)n2)c1` [TCMDC-135140], for which the “% Inhibition” value is listed as 55.41%.

Regarding `Nc1nc(N)c2c(Cc3ccccc3)cccc2n1` [TCMDC-137764], the “% Inhibition” value is -5.935%.

`NC1=NC(c2ccccc2)N(c2ccccc2)C(N)=N1` (stereo not drawn) [TCMDC-123669]: the “% Inhibition” value was -71.64%.

For `Cc1cccc(C(=O)N2CCN(Cc3cccc(NC(=O)c4ccco4)c3)CC2)c1` [TCMDC-136323], the “% Inhibition” value is 80.03%.

In the case of `COc1ccc(NC(=O)Nc2nc(-c3ccc(Cl)c(C)c3)cs2)cc1N1CCN(C)CC1` [TCMDC-139155], the “% Inhibition” value is listed as 8.522%.

Consider `COc1ccc(C=C2SC(=O)NC2=Nc2ccccc2)c(OC)c1` [TCMDC-123697], for which the “% Inhibition” value is recorded as 23.55%.

Consider `O=C(NOCc1ccccc1)c1cc(Cl)ccc1O` [TCMDC-131603], for which the “% Inhibition” value was found to be 3.846%.

Regarding `CCCC(C)Nc1nc(C)cc(N[C@@H](CC(C)C)C(=O)NC2CCCC2)n1` (stereo partly drawn) [TCMDC-134895], the “% Inhibition” value was determined as -73.82%.

`C[C@H](Cc1ccc(CCc2ccc(C[C@@H](C)NC[C@H](O)c3cccc(Cl)c3)cc2)cc1)NC[C@H](O)c1cccc(Cl)c1` [TCMDC-131551]: the “% Inhibition” value stood at 114.3%.

For `CC(Cc1ccc(OCCN2CCN(c3ccc(Cl)cc3)CC2)cc1)NCC(O)c1cccc(C(F)(F)F)c1` (stereo not drawn) [TCMDC-131530], the “% Inhibition” value is on record as 29.05%.

For the compound `O=C(NCc1ccco1)c1ccc(CN2CCN(C(c3ccccc3)c3ccccc3)CC2)cc1` [TCMDC-140763], the “% Inhibition” value is -11.73%.

On to `O=C(Nc1nc2ccc(Cl)cc2s1)c1csnn1` [TCMDC-125073], for which the “% Inhibition” value is given as -15.98%.

As for `COc1ccc2nccc([C@@H](O)CN3CCC(NCC(=O)Nc4cc(F)cc(F)c4)CC3)c2n1` [TCMDC-140675], the “% Inhibition” value is recorded as -19.08%.

With `CCCCCN1CCCN(Cc2cccc(NC(=O)c3ccc4ccccc4c3)c2)CC1` [TCMDC-141854], the “% Inhibition” value was -83.26%.

For the compound `Cc1cccc2nc(-c3cccc(-c4cccc(C(=O)NCc5nccn5C)c4)c3)[nH]c12` [TCMDC-132355], the “% Inhibition” value was found to be -47.29%.

Regarding `Cc1cnc(C(=O)Nc2cccc(-c3cccc(-c4nc5ccc(F)cc5[nH]4)c3)c2)cn1` [TCMDC-137027], the “% Inhibition” value amounted to 68.21%.

For the compound `CCc1cc(=O)[nH]c(-n2nc(C)cc2NC(=O)CC(c2ccccc2)c2ccccc2)n1` [TCMDC-124942], the “% Inhibition” value is given as 38.89%.

In the case of `CC1(C)CCCN(C(=O)Cc2ccc3c(c2)CCCC3)C1CN1CC=CC1` (stereo not drawn) [TCMDC-131637], the “% Inhibition” value is 3.216%.

Consider `CCOC(=O)c1ccc(N2CCCCC2)c(NC(=O)C(Cl)(Cl)Cl)c1` [TCMDC-125786], for which the “% Inhibition” value is -22.75%.

As to `Cc1cc(N2CCCC2)nc(Nc2ccc(NC(=O)c3ccccc3)cc2)n1` [TCMDC-124713], the “% Inhibition” value is on record as -11.14%.

For the compound `Cc1cc(CNCCCCCCCNCc2cccc([N+](=O)[O-])c2)ccc1O` [TCMDC-140416], the “% Inhibition” value was 12.73%.

Consider `Cc1[nH]c2ccccc2c(=O)c1-c1ccc(Cl)cc1` [TCMDC-137172], for which the “% Inhibition” value stood at 25.44%.

Regarding `CC(=NNC(N)=O)C1=C(O)C(c2ccccc2)N(C2CCCCC2)C1=O` (stereo not drawn) [TCMDC-131672], the “% Inhibition” value is listed as -9.176%.

`CC(=O)Nc1ccc([N+](=O)[O-])c2c(Br)cccc12` [TCMDC-125386]: the “% Inhibition” value came to -53.09%.

With `COc1cccc(CCNc2nc(NCc3ccccc3)c3cc(OC)c(OC)cc3n2)c1` [TCMDC-135267], the “% Inhibition” value amounted to 71.62%.

For the compound `COc1cccc(C(O)CNc2ccnc(Nc3cccc(-c4csc(C)n4)c3)n2)c1` (stereo not drawn) [TCMDC-136574], the “% Inhibition” value was 8.83%.

As for `CSc1ccccc1NC(=S)NC1CCN(CCCCCNC(=O)/C=C/c2ccc(Cl)c(Cl)c2)CC1` [TCMDC-139391], the “% Inhibition” value was 14.69%.

For the compound `NC1=NC(CCc2ccccc2)N(c2ccccc2)C(N)=N1` (stereo not drawn) [TCMDC-131292], the “% Inhibition” value is 10.89%.

In the case of `O=C(c1ccc(Cl)cc1)C1CCCN(C2CCN(CCc3ccccc3)CC2)C1` (stereo not drawn) [TCMDC-124655], the “% Inhibition” value was -36.02%.

`c1ccc(-c2ccc(CNCCCNc3nc4ccccc4[nH]3)cc2)cc1` [TCMDC-136061]: the “% Inhibition” value was 54.24%.

Turning to `N#Cc1cc([N+](=O)[O-])ccc1-n1nc(-c2cccc(Cl)c2)n(CC2CCCO2)c1=S` (stereo not drawn) [TCMDC-134718], the “% Inhibition” value is listed as 89.7%.

Take `COc1ccc(NC(=O)/C=C/c2cc(F)cc(C(F)(F)F)c2)cc1OCCN(C(C)C)C(C)C` [TCMDC-140669]: the “% Inhibition” value is listed as -66.83%.

Consider `CN(C)CCC1CCCc2ccc(NC(=O)Nc3ccc(-c4ccncc4)c4ccccc34)cc21` (stereo not drawn) [TCMDC-139156], for which the “% Inhibition” value is listed as -24.46%.

`C=CCc1cc(Br)ccc1OCCCOc1c(C)nc(N)nc1N` [TCMDC-131366]: the “% Inhibition” value turned out to be -2.875%.

In the case of `CC(C)(CNCc1ccc(F)c(F)c1)c1nc(-c2ccc(Cl)c(O)c2)c(-c2ccncc2)[nH]1` [TCMDC-140672], the “% Inhibition” value is reported as -67.6%.

With `CCC(Cc1cnc2nc(N)nc(N)c2n1)c1ccc(C(=O)N[C@@H](CCC(=O)O)C(=O)O)cc1` (stereo partly drawn) [TCMDC-137768], the “% Inhibition” value was -32.96%.

Take `COc1ccc(CNC2Cc3ccccc3C2)cc1-c1ccc(S(=O)(=O)NCc2ccccc2)s1` [TCMDC-132252]: the “% Inhibition” value came to 67.04%.

`COc1ccc(NC(=O)[C@H](CC(C)C)Nc2cc(C)nc(Nc3ccccc3)n2)cc1` [TCMDC-134738]: the “% Inhibition” value is -4.957%.

Take `O=C(C=Cc1ccccc1O)N1CCC(CN2CCC(c3c[nH]c4ccccc34)CC2)CC1` [TCMDC-139912]: the “% Inhibition” value was found to be -49.08%.

Take `O=C(Cc1ccccc1)NC(CCN1CCC(N(C2CC2)S(=O)(=O)c2cccc(C(F)(F)F)c2)CC1)c1ccc(Cl)c(Cl)c1` (stereo not drawn) [TCMDC-141710]: the “% Inhibition” value was found to be 20.7%.

As to `O=C(Nc1cc(Cl)ccc1O)c1cnn2c(C(F)(F)F)cc(-c3cccs3)nc12` [TCMDC-125807], the “% Inhibition” value is -56.02%.

In the case of `COC(=O)Nc1cc(C(F)(F)F)ccc1N1CCCC(NS(=O)(=O)c2ccc(C(C)(C)C)cc2)C1` (stereo not drawn) [TCMDC-134158], the “% Inhibition” value is -30.72%.
